Screening data: PubChem, several laboratories
A selection: hits, their analogues and other compounds. The true share with any hit is near 5.6%.
ALR H2O2 inh: human ALR oxidase inhibition via reduced H2O2; P55789; purified ALR, DTT oxidation, H2O2 HRP-luminol luminescence; inhibition, % (concentration not given with the values); 290,000 compounds, 3.8% hits; AID 485317;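 active = mean replicate inhibition above about 79%, with every replicate also reaching it, limit read from the data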
PfM18AAP inh-1: blocks P. falciparum M18 aspartyl aminopeptidase; 290,000 compounds, 1.2% hits; recombinant PfM18AAP, H-Glu-NHMec fluorogenic cleavage; inhibition, % at 7.35 µM;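 active = inhibition above the campaign mean inhibition over all tested compounds plus 3 SD, cut at about 28% in these data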;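 note: 0% = plate median of test compound wells and 100% = 2 mM ZnCl2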
Cardio protect: protects H9c2 cardiomyocytes from peroxide injury; H2O2 injury protection, ATPLite, 2 h; protection from H2O2 cell death, % at 20 µM; 360,000 compounds, 0.63% hits;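 active = compounds giving at least 50% protection of heart cells from peroxide-induced death in the single-dose screen, raw or plate-pattern-corrected value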;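 note: 0% = DMSO wells with peroxide and 100% = DMSO wells without peroxide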
PHOSPHO1 block: blocks human PHOSPHO1 phosphatase activity | AID 1565 | inhibition, % at 13.3 µM | 290,000 compounds, 1.1% hits | Q8TCT1 | recombinant PHOSPHO1, absorbance phosphatase assay; in the data active = inhibition above about 60%
Target sequence (Q8TCT1 whole entry, looked up): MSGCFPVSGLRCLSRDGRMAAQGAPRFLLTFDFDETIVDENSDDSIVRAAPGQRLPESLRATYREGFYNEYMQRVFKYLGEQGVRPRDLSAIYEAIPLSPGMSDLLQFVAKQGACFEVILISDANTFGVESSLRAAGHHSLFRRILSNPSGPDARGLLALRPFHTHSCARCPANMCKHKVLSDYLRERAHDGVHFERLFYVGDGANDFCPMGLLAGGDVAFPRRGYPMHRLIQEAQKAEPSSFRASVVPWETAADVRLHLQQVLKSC
PfG6PD inh: PfG6PD (Plasmodium falciparum) enzyme inhibition | 350,000 compounds, 0.78% hits | inhibition, % at 20 µM | AID 504690 | PfGluPho enzyme, NADPH resazurin-diaphorase fluorescence;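 active = inhibition reaching at least a set limit at 20 µM in the primary screen, cut at about 59% in these data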;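 note: 0% = DMSO wells with substrate and 100% = DMSO wells lacking glucose-6-phosphate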
PfM18AAP inh-2: PfM18AAP inhibition, confirmation | shares compounds with PfM18AAP inh-1 | recombinant PfM18AAP, H-Glu-NHMec fluorogenic cleavage | inhibition, % at 7.35 µM | 2,400 compounds, 28% hits | AID 2170;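 active = mean inhibition over replicate wells above the hit cutoff set for the earlier primary screen, cut at about 29% in these data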;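 note: 0% = median of test compound wells and 100% = 2 mM ZnCl2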
CTSL1 counter: counter-screen for PFM18AAP inhibitors: confirmation of human cathepsin L inhibitors; shares compounds with PfM18AAP inh-1; AID 2178; inhibition, % at 5.96 µM; 2,400 tested, under 10 active; purified cathepsin L1, Z-Leu-Arg-MCA fluorescence;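 active = average inhibition across replicates above the hit cutoff set in the earlier primary screen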;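 note: 0% = median of test compound wells and 100% = Z-Phe-Ala-diazomethylketone 1 µM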
Target sequence (P07711 whole entry, looked up): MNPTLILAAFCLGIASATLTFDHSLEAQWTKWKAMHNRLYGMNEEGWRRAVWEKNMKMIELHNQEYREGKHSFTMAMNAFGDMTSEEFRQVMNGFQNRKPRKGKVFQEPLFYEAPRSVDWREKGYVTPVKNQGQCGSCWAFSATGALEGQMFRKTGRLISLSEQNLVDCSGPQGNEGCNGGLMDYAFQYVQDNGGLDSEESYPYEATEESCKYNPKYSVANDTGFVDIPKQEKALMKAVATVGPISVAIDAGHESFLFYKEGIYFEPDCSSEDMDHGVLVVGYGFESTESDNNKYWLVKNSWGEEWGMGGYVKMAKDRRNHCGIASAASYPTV
* hit, by the source's call; . = not tested or not shown.

SMILES	ALR H2O2 inh	PfM18AAP inh-1	Cardio protect	PHOSPHO1 block	PfG6PD inh	PfM18AAP inh-2	CTSL1 counter
O=C(c1ccc(Cl)cc1)c1c[nH]c(C(=O)NNc2ccccc2)c1	-5	33*	-11	-35	-6	-6	-1
Fc1ccccc1/C=N/Nc1ncnc2nc[nH]c12	56	33*	26	-9	6	-28	3
CCOC(=O)N1CCC(N(CCN(C)C)C(=S)Nc2ccc(OCC)cc2)CC1	-2	5	.	0	.	.	.
CN(c1ccc(O)cc1)c1nc(-c2cccs2)cs1	98*	39*	-25	-8	5	-5	1
Cc1c(Br)c(=O)oc2c(Br)c(O)c(O)cc12	98*	39*	22	-2	-15	9	-10
COc1cc(/C=C2/C(=O)ON=C2C)cc(Cl)c1O	91*	32*	4	37	9	11	0
O=C(O)c1ccc2c(c1)C1C=CCC1C(c1ccncc1)N2 (stereo not given)	-17	37*	1	15	-1	7	-2
O=C(Nc1ccn(CCCN2CCC(N3CCOCC3)CC2)c(=O)n1)OCc1ccccc1	.	.	-2	.	1	.	.
O=C1NC(Cc2ccc(O)cc2)c2nc3cc(Cl)ccc3c(=O)n2-c2cc(Cl)ccc21 (stereo not given)	.	.	-4	.	5	.	.
COc1ccc(Cl)cc1C(=O)Nn1cnnc1	.	37*	5	30	-6	28	-4
COc1ccc(-c2cc(C#N)nc(NN)n2)cc1	0	36*	2	17	4	36*	6
CCc1c(C)sc(NC(=O)c2noc(C)c2[N+](=O)[O-])c1C#N	0	37*	2	-1	41	-36	-3
CN1CCc2c(sc3c2c(=O)n(-c2ccccc2)c2n[nH]c(=S)n32)C1	64	38*	1	24	53	-22	2
COc1cccc(NC(=O)c2cc3cccc(OC)c3o/c2=N\O)c1	52	51*	.	.	.	17	-1
CCc1cnccc1CCC(=O)Nc1ccccc1C	-7	.	4	.	12	.	.
COc1ccc(F)cc1-c1cc(C(=O)NCc2cccc(Cl)c2)[nH]n1	.	.	5	.	.	.	.
COc1cc([N+](=O)[O-])ccc1NC(=O)Nn1cnnc1	-11	84*	2	53	1	81*	1
COc1ccc(/C=N/NC(=O)c2ccccc2O)cc1Cn1cc([N+](=O)[O-])cn1	8	5	7	16	-23	.	.
CC(=O)ONC(=Nc1ccccc1)c1nonc1N	16	36*	2	28	-17	-6	-46
Cc1cccc(NC(=O)c2ccc3c(c2)C(=O)N(c2ccccc2C)C3=O)n1	-12	.	-3	.	7	.	.
O=C(/C=C1\NC2(CCCC2)Cc2ccccc21)C(=O)N/N=C/c1ccc(O)c(O)c1	35	64*	102*	2	14	37*	2
COc1cccc(CN2CCNC(=O)C2CC(=O)N(C)CC2CCOCC2)c1OC (stereo not given)	-10	10	0	11	9	.	.
O=C(Cc1ccccc1)NNC(=S)Nc1ccccc1	30	19	-4	-121	28	.	.
CCOC(=O)N1CCN(S(=O)(=O)c2ccc(C(=O)NNc3nc4c(C)cccc4s3)cc2)CC1	58	38*	50*	-14	13	-16	5
O=c1c2ccccc2nc2n1CCC2	1	46*	2	22	14	17	-10
SMILES	ALR H2O2 inh	PfM18AAP inh-1	Cardio protect	PHOSPHO1 block	PfG6PD inh	PfM18AAP inh-2	CTSL1 counter
CC1CCN(c2ccc(/C=N\Nc3nncn3N)cc2[N+](=O)[O-])CC1	-30	53*	7	-18	57	-18	-4
COc1ccc(-n2c(SCC(=O)NCc3cccs3)nc3[nH]ncc3c2=O)cc1	0	52*	-6	-11	-8	34*	0
Cc1oc(-c2ccc(Cl)cc2)nc1CN1CCC(C(=O)NCCCN2CCOCC2)CC1	-8	-7	4	23	-2	.	.
COc1cc(/C=N/Nc2nc(C)cc(=O)[nH]2)cc(OC)c1O	.	42*	-6	9	32	17	0
O=C(O)c1nn(CC(=O)N2CCC(Cc3ccccc3)CC2)c(=O)c2ccccc12	-7	-11	45	23	3	.	.
COC(=O)CNC(=O)c1cn(CC(C)C)c(=O)c2cc(OC)c(OC)cc12	.	1	2	5	-11	.	.
Cc1ccc(S(=O)(=O)Nc2ccc(O)c(Sc3ncn[nH]3)c2)cc1	99*	56*	5	23	29	22	-9
Nc1nc(-c2ccccc2)c(CCCOc2ccc(NC(=O)CBr)cc2)c(=O)[nH]1	.	.	-7	.	10	.	.
COCCCNC(=S)NNC(=O)c1ccc2c(c1)OCO2	21	35*	-11	-137	1	14	-1
CC(C)C(=O)N1CCCC1(C)C(=O)NCc1ccc(Cl)cc1 (stereo not given)	.	.	2	.	.	.	.
Oc1ccc(-c2csc(Nc3ccccn3)n2)cc1O	98*	64*	49	-6	32	47*	-4
NC(=O)C(=CNc1nc(-c2ccc(Cl)c(Cl)c2)cs1)C(N)=O	.	69*	.	54	.	53*	-2
CCN(Cc1ccncc1)Cc1ccc(Br)cc1	-3	-4	0	25	15	.	.
COc1ccc(Nc2nc(NN)nc(C)c2[N+](=O)[O-])cc1	-5	52*	42	47	11	22	-1
Cc1ccc(SCc2ccc(C(=O)N3CCCC3)cc2)cc1	-32	5	-2	27	6	.	.
CCN(CC(=O)Nc1ccc(NC(C)=O)cc1)C(=O)Cc1ccc(Cl)c(Cl)c1	.	6	-2	-2	-12	.	.
CN(C)c1ncnc2c1C(c1ccccc1)C(C)(C)O2 (stereo not given)	.	.	-6	.	11	.	.
COc1cc(/C=C2\SC(=S)N(c3cccnc3)C2=O)ccc1O	-1	2	1	-44	-9	.	.
CCOC(=O)c1sc(N2C(=O)C(O)=C(C(=O)c3ccco3)C2c2ccco2)nc1C (stereo not given)	.	32*	8	28	15	-43	-2
CCCCn1c(=O)c2ccccc2n2c(=S)[nH]nc12	15	32*	4	-47	22	-2	-3
COC(=O)[C@]1(C)N[C@H](CN(C)C(=O)c2ccc(F)cc2)[C@@H]2C(=O)N(Cc3ccccc3)C(=O)[C@@H]21	3	.	-2	.	-9	.	.
CCN1C(=O)/C(=C2\SC(N3CCOCC3)=NC2=O)c2ccccc21	.	-8	0	32	10	.	.
O=C(Nc1nc2c(Cl)cccc2s1)C1CC1	0	1	-4	27	-2	.	.
O=C(NCCN1CCOCC1)NC1(C(F)(F)F)Oc2ccc(Cl)cc2O1 (stereo not given)	99*	87*	46	-15	-20	89*	-4
CCNC(=S)NNC(=O)c1ccoc1C	47	33*	6	18	0	-16	4
